# Results from PubChem BioAssay.
# For some of these results: Entries with a potency or affinity are not part of this list. Activity calls are given as the source filed them. Unless noted, no stated cut-off is given here; in the data, active means inhibition above about 80%; inactive means the rest.
# Assays:
# [1] = polyglutamine-triggered caspase-3 activation inhibitors, cell-based (AID 1583); conditions: polyglutamine-induced caspase-3 activation, cell assay; stronger effect = higher value;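 tested at 10 µM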
# [2] = suppressors of polyQ aggregation in yeast, 75Q-TubU reporter (AID 1593); conditions: Yeast 75Q polyglutamine aggregation reporter
# [3] = rescue of polyQ-huntingtin neuronal dysfunction in worms, whole organism, C. elegans mechanosensory neurons, N-terminal huntingtin (AID 1599); conditions: touch response, stronger effect = higher value
# [4] = inhibitors of mitochondrial cytochrome c release, biochemical, purified mitochondria (AID 1603); conditions: stronger effect = lower value;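 further: mouse liver mitochondria challenged with calcium chloride; signal normalized to the plate average as 100%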
# [5] = inhibitors of polyQ protein aggregation (AID 1604); conditions: polyglutamine-induced protein aggregation inhibition assay; stronger effect = higher value; tested at 2.5 µM
# [6] = enhancers of glutamate uptake in motor neurons, MN-1 cell line (AID 1612); conditions: MN-1 motor neuron cells, stronger effect = higher value;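 further: tested at 1 µM final; 0% = mean of DMSO vehicle wells on each plate; positive means more glutamate uptake than control and negative means less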
# [7] = reducers of polyQ inclusions in PC12 cells, cell-based, NGF-treated PC12, GFPQ80 (AID 1614); conditions: PC12 NGF-treated GFP-polyQ80 inclusion reduction;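 further: lower means fewer inclusions and 0 means no inclusions at all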
# [8] = suppressors of polyglutamine aggregation in yeast, 75Q-TubH (AID 1616); conditions: S. cerevisiae 75Q-TubH polyglutamine aggregation suppression; stronger effect = higher value
# [9] = LFS_MB_P medulloblastoma growth inhibition, cell-based, chromothripsis tumors, cisplatin or BGB combos (AID 1671449); conditions: LFS_MB_P medulloblastoma cells;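 further: cells exposed for 96 hours; 0% = vehicle DMSO and 100% = killing by high DMSO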
# [10] = HDN33 neuroblastoma growth inhibition, cell-based, chromothripsis tumors, cisplatin or BGB combos (AID 1671450); conditions: HDN33 neuroblastoma cells, stronger effect = higher value;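 further: cells exposed to compound for four days; 0% = vehicle DMSO and 100% = cell killing by high DMSO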
# [11] = ICB984 medulloblastoma cell growth inhibition, synergistic combos for chromothripsis tumors, cisplatin or BGB combos (AID 1671451; call rule not given here;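 further: cells exposed for 96 hours before readout; 0% = vehicle DMSO and 100% = killing by high DMSO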); conditions: ICB984 medulloblastoma cells, drug combinations, stronger effect = higher value
# [12] = LFS_MB_1R medulloblastoma cell growth inhibition, synergistic combos for chromothripsis tumors, cisplatin or BGB combos (AID 1671452); conditions: LFS_MB_1R medulloblastoma cells, stronger effect = higher value;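 further: cells exposed for 96 hours before readout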
# [13] = HTB85 osteosarcoma cell growth inhibition, synergistic combos for chromothripsis tumors, BGB or cisplatin IC20 combos (AID 1671453); conditions: HTB85 osteosarcoma cells, drug combinations, stronger effect = higher value;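 further: cells exposed for 96 hours before readout; 0% = vehicle DMSO and 100% = high DMSO killing control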
# [14] = CRL2098 osteosarcoma cell growth inhibition, synergistic combos for chromothripsis tumors, BGB or cisplatin IC20 combos (AID 1671454); conditions: CRL2098 osteosarcoma cells, drug combinations, stronger effect = higher value;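 further: cells exposed for 96 h before readout; 0% = vehicle DMSO and 100% = killing by high DMSO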
# [15] = HD-MB03 medulloblastoma cell growth inhibition, synergistic combos for chromothripsis tumors, BGB or cisplatin IC20 combos (AID 1671455; in the data active means inhibition above about 83%;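 further: 0% = vehicle DMSO and 100% = high DMSO as cytotoxic control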); conditions: HD-MB03 medulloblastoma cells, stronger effect = higher value
# [16] = UWB1.289 ovarian carcinoma cell growth inhibition, synergistic combos for chromothripsis tumors, BGB or cisplatin combos (AID 1671456); conditions: UWB1.289 ovarian carcinoma cells, stronger effect = higher value;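 further: cells exposed to compound for four days; 0% = vehicle DMSO and 100% = killing by high DMSO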
# [17] = LFS_MB_2R medulloblastoma cell growth inhibition, synergistic combos for chromothripsis tumors, cisplatin combos (AID 1671457); conditions: LFS_MB_2R medulloblastoma cells, stronger effect = higher value;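 further: cells exposed to compound for four days before readout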
# [18] = MDA-MB-436 breast carcinoma cell growth inhibition, synergistic combos for chromothripsis tumors, BGB or cisplatin combos (AID 1671458; call rule not given here;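 further: cells exposed for 96 hours; 0% = vehicle DMSO and 100% = killing by high DMSO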); conditions: MDA-MB-436 breast carcinoma growth inhibition, drug combinations, stronger effect = higher value
# [19] = UWB1.289_BRCA1 ovarian cancer growth, cell-based, BGB or cisplatin combinations (AID 1671459); conditions: UWB1.289 BRCA1 ovarian carcinoma, drug combinations, stronger effect = higher value
# [20] = human astrocyte viability loss, single and combined drugs, cytotoxicity control for chromothriptic childhood tumor combination screen, cell-based, BGB or cisplatin IC20 combos (AID 1671460); conditions: Human astrocytes, drug combinations, stronger effect = higher value;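 further: cells exposed to compounds for 96 hours before viability readout; 0% = vehicle and 100% = killing control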
# [21] = growth inhibition of BT084 medulloblastoma cells, cell-based, ICGC_MB145, cisplatin and BGB IC40 combos (AID 1671461); conditions: drug combinations, stronger effect = higher value;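 further: cells exposed to drugs for 96 hours; 0% = vehicle DMSO and 100% = high DMSO full killing control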
# [22] = growth inhibition of RCMB18 medulloblastoma cells, cell-based, cisplatin and BGB IC40 combos (AID 1671462); conditions: stronger effect = higher value;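 further: cells exposed to compound for four days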
# [23] = growth inhibition of CRL1545 osteosarcoma cells, cell-based, cisplatin and BGB IC20 combos (AID 1671464); conditions: stronger effect = higher value;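 further: cells exposed to compound for 96 hours before readout; 0% = vehicle DMSO and 100% = high DMSO killing control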
# [24] = measured here: combination with BGB IC40, at 0.05 µM
# [25] = measured here: with BGB IC20 combination, at 0.5 µM
# [26] = measured here: with cisplatin IC20 combination, at 0.5 µM
# [27] = measured here: combination with cisplatin, at 0.5 µM
# [28] = measured here: combination with cisplatin, at 5 µM
smiles,measurement,setting,value
CCC1(c2ccccc2)C(=O)NC(=O)NC1=O,inhibition,[1],-1.25%
same,score,[2],1.23
same,rescue above control,[3],9.64
same,cytochrome c release ratio,[4],0.88
same,inhibition of aggregation,[5],45.6%
same,glutamate uptake change,[6],11.7%
same,inclusion score,[7],2
same,aggregation suppression score,[8],1.66
same,inhibition,"[9]; at 0.5 µM, stronger effect = higher value",93.2% (active)
same,inhibition,"[9]; measured here: combination with BGB IC20, at 0.005 µM",-28.1%
same,inhibition,"[9]; measured here: combination with BGB IC40, at 0.005 µM",-59.2%
same,inhibition,[9]; [24],-45.6%
same,inhibition,"[9]; measured here: combination with cisplatin, at 0.5 µM, stronger effect = higher value",121%
same,inhibition,"[9]; measured here: combination with cisplatin, at 5 µM, stronger effect = higher value",-2.25%
same,inhibition,"[10]; BGB combo, at 5 µM",-9.62%
same,inhibition,[10]; at 0.5 µM,-12.9% (inactive)
same,inhibition,"[10]; cisplatin combo, at 5 µM",-2.75%
same,inhibition,[10]; [25],-25.3%
same,inhibition,[10]; [26],-2.08%
same,inhibition,"[10]; single agent, at 5 µM",3.79%
same,inhibition,"[11]; BGB IC20 combo, at 0.005 µM",-3.73%
same,inhibition,"[11]; BGB IC40 combo, at 0.005 µM",-9.29%
same,inhibition,"[11]; BGB IC40 combo, at 0.05 µM",-3.16%
same,inhibition,[11]; at 0.5 µM,-22.9% (inactive)
same,inhibition,"[11]; cisplatin combo, at 0.05 µM",-8.4%
same,inhibition,"[11]; cisplatin combo, at 0.5 µM",-26.1%
same,inhibition,"[11]; cisplatin combo, at 5 µM",-13.3%
same,inhibition,"[11]; measured here: 5 uM single agent, at 5 µM",-22.7%
same,inhibition,[12]; at 0.5 µM,-18.1% (inactive)
same,inhibition,[12]; [24],-31.8%
same,inhibition,[12]; [27],-10.4%
same,inhibition,[12]; [28],5.72%
same,inhibition,[13]; at 0.5 µM,-10.5% (inactive)
same,inhibition,"[13]; measured here: with BGB IC20, at 0.5 µM",-10.6%
same,inhibition,"[13]; measured here: with BGB IC20, at 5 µM",7.72%
same,inhibition,"[13]; measured here: with cisplatin IC20, at 0.5 µM",-9.45%
same,inhibition,"[13]; measured here: with cisplatin IC20, at 5 µM",10.2%
same,inhibition,"[13]; single agent, at 5 µM",-5.59%
same,inhibition,[14]; at 0.5 µM,-52.1% (inactive)
same,inhibition,"[14]; measured here: combination with BGB at IC20, at 0.5 µM",-60.5%
same,inhibition,"[14]; measured here: combination with cisplatin at IC20, at 0.5 µM",-54.7%
same,inhibition,[15]; at 0.5 µM,-4.07% (inactive)
same,inhibition,"[15]; measured here: combo with BGB at IC20, at 0.5 µM",2.98%
same,inhibition,"[15]; measured here: combo with cisplatin at IC20, at 0.5 µM",-10.5%
same,inhibition,[16]; at 0.5 µM,-5.54% (inactive)
same,inhibition,"[16]; measured here: inhibition with BGB combination, at 0.05 µM",-21.7%
same,inhibition,"[16]; measured here: inhibition with cisplatin combination, at 0.05 µM",-12%
same,inhibition,[17]; at 0.5 µM,-20.1% (inactive)
same,inhibition,[17]; [27],-6.12%
same,inhibition,[17]; [28],0.169%
same,inhibition,[18]; at 0.5 µM,-2.75% (inactive)
same,inhibition,"[18]; measured here: BGB combination, at 0.5 µM",-2.38%
same,inhibition,"[18]; measured here: BGB combination, at 5 µM",1.86%
same,inhibition,"[18]; measured here: cisplatin combination, at 0.5 µM",-5.56%
same,inhibition,"[18]; measured here: cisplatin combination, at 5 µM",-1.94%
same,inhibition,"[19]; BGB combination, concentration series, at 5 µM",22.9%
same,inhibition,[19]; at 0.5 µM,-1.68% (inactive)
same,inhibition,"[19]; cisplatin combination, concentration series, at 5 µM",16%
same,inhibition,[20]; at 0.5 µM,10.1% (inactive)
same,inhibition,"[20]; measured here: combo with BGB IC20, at 0.5 µM",11.5%
same,inhibition,"[20]; measured here: combo with cisplatin IC20, at 0.5 µM",13.6%
same,inhibition,[21]; at 0.5 µM,3.01% (inactive)
same,inhibition,"[21]; cisplatin combination, at 0.5 µM",4.39%
same,inhibition,"[21]; cisplatin combination, at 5 µM",0.177%
same,inhibition,"[21]; measured here: BGB IC40 combination 0.05 uM, at 0.05 µM",-27.4%
same,inhibition,"[21]; single agent, at 5 µM",8.07%
same,inhibition,[22]; at 0.5 µM,1.72% (inactive)
same,inhibition,"[22]; cisplatin combo, at 5 µM",5.8%
same,inhibition,"[22]; measured here: BGB IC40 combination, at 0.05 µM",-18.8%
same,inhibition,[22]; [27],-11.9%
same,inhibition,"[22]; single agent, at 5 µM",10.7%
same,inhibition,[23]; at 0.5 µM,-19.2% (inactive)
same,inhibition,[23]; [25],-11.8%
same,inhibition,[23]; [26],-24.8%
same,inhibition,"[23]; single agent, at 0.05 µM",8.97%
same,inhibition,"[23]; single agent, at 5 µM",-18.2%
